# Reference: PubChem BioAssay (NCATS)
# “And” between values parts separate entries of the source, which are not always exact repeats. Identical values can stand only once. Inconclusive results are not listed. The source made the active and inactive calls. Unless noted, calls come from the whole dose curve. Peptide text beside a SMILES is read from it.
# Key:
# [1] = qHTS Assay for Lipid Storage Modulators (AID 1519); settings: Drosophila S3 cells, BODIPY lipid droplet/cell ratio, laser cytometry, cells loaded with oleic acid; for activity change, negative = inhibition: % is set by controls: 0 for no effect and ±100 for the full control effect
# Method in brief: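 Cells seeded at 5,000 per well were treated with compounds over a concentration series and loaded with oleic acid (400 uM, as added). Lipid droplet fluorescence (488 nm excitation, 500-530 nm channel) was read by laser-scanning cytometry and normalized to 20 uM Triacsin C.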
# [2] = qHTS Assay for Identification of Small Molecule Inducers of Hypoxia Response (AID 2120; active = well fitted curve in the direction sought with a large enough effect in the signal ratio, with a control signal flat, not every such curve was filed as active; the % refers to the signal ratio; note: 0% is about no effect); settings: hypoxia response reporter cells, beta-lactamase ratio readout; series mostly up to 104 µM
# Method in brief: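 Cell-based qHTS for reporter induction: hypoxia response element controlled beta-lactamase in ME-180 cells. Compounds incubated 17 h at 37 degrees C; activity from blue/green (460/530 nm) ratio, inducers ranked by AC50.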
# [3] = molecular target: DNA repair nuclease/redox regulator APEX1 (Homo sapiens) (UniProt P27695); test: qHTS Validation Assay for Inhibitors of the Human Apurinic/apyrimidinic Endonuclease 1 (APE1) (AID 1705; active = well fitted curve in the direction sought with a large enough effect; an effect the other way counts as inactive or inconclusive;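 note: TAMRA fluorescence gain over two minutes as APE1 cuts a quenched THF abasic duplex; % is set by controls: 0 for no effect and ±100 for the full control effect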); settings: purified APE1 endonuclease activity, fluorescence, titration; series mostly up to 57.1 µM
# Sequence of DNA repair nuclease/redox regulator APEX1 (Homo sapiens) (P27695 whole entry, looked up): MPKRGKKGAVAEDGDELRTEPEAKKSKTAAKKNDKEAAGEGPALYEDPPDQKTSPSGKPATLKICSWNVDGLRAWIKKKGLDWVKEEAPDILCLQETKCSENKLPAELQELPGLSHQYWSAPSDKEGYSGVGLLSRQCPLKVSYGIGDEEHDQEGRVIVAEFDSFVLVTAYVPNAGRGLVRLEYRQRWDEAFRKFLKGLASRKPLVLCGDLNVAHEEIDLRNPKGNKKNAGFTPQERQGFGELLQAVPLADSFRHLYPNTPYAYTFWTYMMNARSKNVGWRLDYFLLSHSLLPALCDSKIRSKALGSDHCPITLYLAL
# Method in brief: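 Fluorogenic double-stranded THF abasic-site substrate (5'-TAMRA/3'-BHQ-2), 50 nM final. Enzyme preincubated with compound 15 min at room temperature, then substrate added. Kinetic fluorescence (ex 525/em 598 nm) read three times at 60 s intervals; activity taken as third-minus-first read difference.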
# [4] = molecular target: Ferritin light chain (Equus caballus) (UniProt P02791); test: qHTS Validation Assay for Identification of Novel General Anesthetics (AID 2323; active = well fitted curve in the direction sought with a large enough effect; an effect the other way counts as inactive or inconclusive; note: % is set by controls: 0 for no effect and ±100 for the full control effect); settings: horse apoferritin, anesthetic-site fluorescent probe displacement; series mostly up to 76.9 µM
# Sequence of Ferritin light chain (Equus caballus) (P02791 2-175 limits assumed): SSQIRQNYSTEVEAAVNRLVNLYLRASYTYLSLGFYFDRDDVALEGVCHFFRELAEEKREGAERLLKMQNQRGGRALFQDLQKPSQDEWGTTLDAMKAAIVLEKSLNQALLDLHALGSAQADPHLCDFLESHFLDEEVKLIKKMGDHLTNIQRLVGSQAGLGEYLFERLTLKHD
# Method in brief: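 Horse-spleen apoferritin (10 uM) in PBS with 50% saturated 1-aminoanthracene; compounds pin-transferred, 10 min at room temperature. Fluorescence read at 380/535 nm, normalized to free 1-AMA and 1-AMA/apoferritin values; four-parameter Hill fit.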
# [5] = molecular target: ATP-dependent DNA helicase Q1 (Homo sapiens) (UniProt P46063); test: qHTS Validation Assay for Inhibitors of RecQ-Like Dna Helicase 1 (RECQ1) (AID 2353; active = well fitted curve in the direction sought with a large enough effect; an effect the other way counts as inactive or inconclusive;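 note: plate controls were DMSO vehicle for no effect and enzyme-free control for full effect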); settings: recombinant RECQ1 helicase DNA unwinding assay; series mostly up to 25.6 µM
# Sequence of ATP-dependent DNA helicase Q1 (Homo sapiens) (P46063 whole entry, looked up): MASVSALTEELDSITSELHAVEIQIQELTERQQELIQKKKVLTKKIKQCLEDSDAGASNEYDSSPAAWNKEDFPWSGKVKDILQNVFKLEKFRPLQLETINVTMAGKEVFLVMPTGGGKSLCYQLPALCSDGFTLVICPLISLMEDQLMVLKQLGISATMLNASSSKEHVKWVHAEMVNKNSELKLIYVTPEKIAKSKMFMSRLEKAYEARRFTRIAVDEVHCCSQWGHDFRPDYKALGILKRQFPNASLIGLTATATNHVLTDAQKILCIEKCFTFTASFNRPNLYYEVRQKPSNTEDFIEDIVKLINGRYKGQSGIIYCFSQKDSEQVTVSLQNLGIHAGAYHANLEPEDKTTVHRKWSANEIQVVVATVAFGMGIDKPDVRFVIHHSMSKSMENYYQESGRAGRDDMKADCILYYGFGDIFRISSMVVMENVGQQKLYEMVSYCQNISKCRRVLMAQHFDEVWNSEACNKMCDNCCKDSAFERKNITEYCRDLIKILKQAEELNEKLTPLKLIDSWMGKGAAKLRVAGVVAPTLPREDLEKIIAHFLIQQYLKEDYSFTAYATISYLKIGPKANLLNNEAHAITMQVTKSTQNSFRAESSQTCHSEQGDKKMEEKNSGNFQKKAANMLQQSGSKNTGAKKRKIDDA
# Method in brief: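 RECQ1T1 50 nM; forked duplex (20 bp + 30-nt ss tails) 200 nM, ATP 2 mM final; pH 8.0, 2 mM MgCl2, 2.5 ug/ml poly(dI-dC); 15 min compound preincubation; discontinuous kinetic read over 2 h at RT.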
# [6] = Counterscreen for APE1 Inhibitors: Fluorescent Dye Displacement Validation Assay (AID 1707; active = well fitted curve in the direction sought with a large enough effect; an effect the other way counts as inactive or inconclusive;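 note: plate controls were ThO with dsDNA and no compound for no effect and ThO without dsDNA for full effect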); settings: fluorescent dye displacement from DNA; series mostly up to 57.1 µM
# Method in brief: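 Reaction mixture of 250 nM Thiazole Orange and 50 nM double-stranded abasic-site DNA was dispensed, compounds were pin-transferred, and fluorescence was read at endpoint (480 nm ex, 540 nm em). Reduced fluorescence indicated dye displacement by DNA binding.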
# [7] = molecular target: Endonuclease 4 (Escherichia coli (strain K12)) (UniProt P0A6C1); test: Counterscreen for APE1 Inhibitors: qHTS Validation Assay for Inhibitors of Endonuclease IV (AID 1708; active = well fitted curve in the direction sought with a large enough effect; an effect the other way counts as inactive or inconclusive; note: % is set by controls: 0 for no effect and ±100 for the full control effect); settings: E. coli endonuclease IV, DNA cleavage fluorescence; series mostly up to 57.1 µM
# Source text: Assay Provider: David M. Wilson, III, National Institute on Aging, NIH
# Screening Center PI: Austin, C.P.
# Screening Center: NIH Chemical Genomics Center [NCGC]
# Escherichia coli endonuclease IV (Endo IV) is the key member of the AP endonuclease superfamily that catalyzes the cleavage of damaged DNA backbone immediately 5' of an AP site. E. coli EndoIV has the same functional activities as human APE1 but has no sequence or structural homology to the human protein. Herein, we utilize E. coli EndoIV to counter screen compound libraries as part of a high-throughput campaign for APE1 inhibitor identification. […]
# Inhibition of APE1 activity was screened by utilizing double-stranded short substrate containing tetrahydrofuran (THF) abasic site labeled with rhodamine-type fluorophore (TAMRA) at the 5'-end and with non-fluorescent Black Hole Quencher-2 (BHQ-2) at the opposing 3'-end. An increase in the fluorescence intensity due to incision of the abasic site by APE1 was used to measure the enzyme activity. […]
# Three uL of enzyme were dispensed to 1536-well Greiner black solid bottom plates. […] The plates were immediately transferred into ViewLux High-throughput CCD imager (Perkin-Elmer) in order to measure the reaction progress in kinetic mode (three reads every 60 seconds) using 525 nm excitation and 598 nm emission fluorescence protocol. […]
# [8] = qHTS for differential inhibitors of proliferation of Plasmodium falciparum line 3D7 (AID 1876; active = well fitted curve in the direction sought with a large enough effect; an effect the other way counts as inactive or inconclusive; note: potency is the fitted concentration of half-maximal effect); settings: P. falciparum 3D7 proliferation inhibition
# [9] = qHTS for differential inhibitors of proliferation of Plasmodium falciparum line Dd2 (AID 1882; active = well fitted curve in the direction sought with a large enough effect; an effect the other way counts as inactive or inconclusive;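 note: plate controls were DMSO vehicle for no effect and 0.29 µM artemisinin for full effect; nearly all actives have a fitted effect of over 65% in size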); settings: series mostly up to 28.7 µM
# Method in brief: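 SYBR Green DNA fluorescence (ex 485, em 535 nm) after overnight lysis quantifies parasite growth; compound exposure lasted 72 h at 37 C on infected red cells at 2.5% hematocrit, 0.3% parasitemia (final). Artemisinin 0.29 uM and vehicle wells define normalization.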
# [10] = qHTS for differential inhibitors of proliferation of Plasmodium falciparum line W2 (AID 1883; active = well fitted curve in the direction sought with a large enough effect; an effect the other way counts as inactive or inconclusive;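 note: potency is the fitted concentration of half-maximal effect; parasites grown with compound for 72 h before lysis and staining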); settings: Plasmodium falciparum W2 proliferation inhibition
# [11] = measured here: cell count channel max response
# [12] = measured here: lipid channel max response
smiles,measurement,setting,value
NC(=O)c1ncn(C2OC(CO)C(O)C2O)n1 (centres undefined),"activity change, negative = inhibition",[1]; at 57.5 µM (top of the series),2.97% (inactive)
same,max response,[1]; [11],6.51%
same,max response,[1]; [12],12.6%
CC1=C2[C@@H]([C@H](C)CC[C@H]2/C=C(\C)C(=O)O)[C@H](O)C1,outcome,[2],inactive
CC(O)CO (centres undefined),outcome,[2],inactive
IC(I)I,outcome,[2],inactive
CCCCC/C=C\C/C=C\CCCCCCCC(=O)O,outcome,[2],inactive
Oc1cc(O)c2c(c1)OC(c1ccc(O)c(O)c1)C(O)C2 (centres undefined),"activity change, negative = inhibition",[1]; at 57.5 µM (top of the series),7.06% (inactive)
same,max response,[1]; [11],2.83%
same,max response,[1]; [12],12.7%
OCc1ccccc1O[C@@H]1O[C@H](CO)[C@@H](O)[C@H](O)[C@H]1O,"activity change, negative = inhibition",[1]; at 57.5 µM (top of the series),-1.43% (inactive)
same,max response,[1]; [11],-14.9%
same,max response,[1]; [12],-16.3%
CCOc1ccc2c(c1)C(C)=CC(C)(C)N2,"activity change, negative = inhibition",[1]; at 25.7 µM (top of the series),-15.7% (inactive)
same,max response,[1]; [11],-17.3%
same,max response,[1]; [12],-29.2%
CCOC(C)=O,outcome,[2],inactive
Cc1ccccc1,outcome,[2],inactive
CC1(C)S[C@@H]2[C@H](NC(=O)[C@@H](NC(=O)N3CCNC3=O)c3ccccc3)C(=O)N2[C@H]1C(=O)O,"activity change, negative = inhibition",[1]; at 25.7 µM (top of the series),-1.89% (inactive)
same,max response,[1]; [11],-12.9%
same,max response,[1]; [12],-11.6%
CC1(C)S[C@@H]2[C@H](NC(=O)Cc3ccccc3)C(=O)N2[C@H]1C(=O)O,"activity change, negative = inhibition",[1]; at 25.7 µM (top of the series),-1.47% (inactive)
same,max response,[1]; [11],2.65%
same,max response,[1]; [12],2.53%
CN=C(NC#N)Nc1ccc(C2=NNC(=O)C[C@@H]2C)cc1,"activity change, negative = inhibition",[1]; at 57.5 µM (top of the series),-3.97% (inactive)
same,max response,[1]; [11],-17.4%
same,max response,[1]; [12],-20.4%
CC(C)(C)C(=O)OCOC(=O)[C@@H]1N2C(=O)[C@@H](N=CN3CCCCCC3)[C@H]2SC1(C)C,"activity change, negative = inhibition",[1]; at 25.7 µM (top of the series),-0.208% (inactive)
same,max response,[1]; [11],-9.59%
same,max response,[1]; [12],-6.96%
CCC(=O)NCCC1CCc2ccc3c(c21)CCO3 (centres undefined),"activity change, negative = inhibition",[1]; at 57.5 µM (top of the series),11.3% (inactive)
same,max response,[1]; [11],9.34%
same,max response,[1]; [12],23.8%
C=CCSSSCC=C,"activity change, negative = inhibition",[1]; at 57.5 µM (top of the series),6.54% (inactive)
same,max response,[1]; [11],-4.64%
same,max response,[1]; [12],3.63%
Nc1c(Br)cc(Br)cc1CNC1CCC(O)CC1 (centres undefined),"activity change, negative = inhibition",[1]; at 25.7 µM (top of the series),-1.33% (inactive)
same,"activity change, negative = inhibition",[1]; at 57.5 µM (top of the series),7.29% (inactive)
same,max response,[1]; [11],-4.61% and 6.29%
same,max response,[1]; [12],-3.94% and 15.7%
C[C@@H]1CCC2[C@@H](C)[C@@H](O)O[C@@H]3O[C@@]4(C)CC[C@@H]1[C@@]23OO4 (some centres undefined),"activity change, negative = inhibition",[1]; at 57.5 µM (top of the series),-0.729% (inactive)
same,max response,[1]; [11],14.2%
same,max response,[1]; [12],15.2%
Nc1ccn([C@H]2CS[C@@H](CO)O2)c(=O)n1,outcome,[2],inactive
CCCCCCCC/C=C\CCCCCCCC(=O)O,outcome,[2],inactive
CC1=C(/C=C/C(C)=C/C=C/C(C)=C/C=C/C=C(C)/C=C/C=C(C)/C=C/C2=C(C)CCCC2(C)C)C(C)(C)CCC1,"activity change, negative = inhibition",[1]; at 57.5 µM (top of the series),1.45% (inactive)
same,max response,[1]; [11],15.1%
same,max response,[1]; [12],17%
CN1Cc2c(N)cccc2C(c2ccccc2)C1 (centres undefined),"activity change, negative = inhibition",[1]; at 57.5 µM (top of the series),0.643% (inactive)
same,max response,[1]; [11],11.3%
same,max response,[1]; [12],9.26%
same,outcome,[3],inactive
same,outcome,[4],inactive
same,outcome,[5],inactive
CC(C)=O,outcome,[2],inactive
CCN(CC)Cc1cc(Nc2ccnc3cc(Cl)ccc23)ccc1O,"activity change, negative = inhibition",[1]; at 25.7 µM (top of the series),-2.24% (inactive)
same,max response,[1]; [11],-18.5%
same,max response,[1]; [12],-20.7%
CCCC(=O)Nc1ncnc2c1ncn2C1OC2COP(=O)(O)OC2C1OC(=O)CCC (centres undefined),"activity change, negative = inhibition",[1]; at 57.5 µM (top of the series),10.5% (inactive)
same,max response,[1]; [11],15.6%
same,max response,[1]; [12],29.9%
Cc1c(C)c2c(c(C)c1O)CC[C@@](C)(CCC[C@@H](C)CCC[C@@H](C)CCCC(C)C)O2,"activity change, negative = inhibition",[1]; at 25.7 µM (top of the series),-2.72% (inactive)
same,max response,[1]; [11],2.07%
same,max response,[1]; [12],-0.999%
Cc1cc(C(=O)NNCc2ccccc2)no1,"activity change, negative = inhibition",[1]; at 25.7 µM (top of the series),-1.95% (inactive)
same,max response,[1]; [11],-16.5%
same,max response,[1]; [12],-16.7%
CC(=O)N[C@@H](CC(=O)O)C(=O)N[C@@H](CCC(=O)O)C(=O)O (Ac-Asp-Glu-OH),"activity change, negative = inhibition",[1]; at 25.7 µM (top of the series),-3.36% (inactive)
same,"activity change, negative = inhibition",[1]; at 57.5 µM (top of the series),6.33% (inactive)
same,max response,[1]; [11],-8.34% and 14.1%
same,max response,[1]; [12],-7.7% and 26.3%
CC[N+](C)(C)Cc1ccccc1Br,"activity change, negative = inhibition",[1]; at 25.7 µM (top of the series),-0.125% (inactive)
same,"activity change, negative = inhibition",[1]; at 57.5 µM (top of the series),0.506% (inactive)
same,max response,[1]; [11],1.39% and 57.6%
same,max response,[1]; [12],2.06% and 57.4%
same,outcome,[3],inactive
same,outcome,[6],inactive
same,outcome,[7],inactive
same,Potency,[8],14.1 µM (active)
same,outcome,[9],inactive
same,Potency,[10],11.2 µM (active)
same,outcome,[4],inactive
same,outcome,[5],inactive
Cc1cn([C@H]2C[C@H](O)[C@@H](CO)O2)c(=O)[nH]c1=O,"activity change, negative = inhibition",[1]; at 57.5 µM (top of the series),-2.02% (inactive)
same,max response,[1]; [11],-24%
same,max response,[1]; [12],-24.4%
CCCCCCCC(=O)O,outcome,[2],inactive
O=S(=O)(O)O,outcome,[2],inactive
CC1=C(/C=C/C(C)=C/C=C/C(C)=C/CO)C(C)(C)CCC1,outcome,[2],inactive
O=C(O)CN(CCN(CC(=O)O)CC(=O)O)CC(=O)O,"activity change, negative = inhibition",[1]; at 57.5 µM (top of the series),6.6% (inactive)
same,max response,[1]; [11],-1.95%
same,max response,[1]; [12],6.6%
O=c1ccn([C@@H]2O[C@H](CO)[C@@H](O)[C@H]2O)c(=O)[nH]1,"activity change, negative = inhibition",[1]; at 57.5 µM (top of the series),1.01% (inactive)
same,max response,[1]; [11],-6.37%
same,max response,[1]; [12],-5.71%
CC1=C(/C=C/C(C)=C/C=C/C(C)=C/C=C/C=C(C)/C=C/C=C(C)/C=C/C2=C(C)C(=O)CCC2(C)C)C(C)(C)CCC1=O,"activity change, negative = inhibition",[1]; at 57.5 µM (top of the series),5.18% (inactive)
same,max response,[1]; [11],20.9%
same,max response,[1]; [12],28.3%
Cc1c(C)c2c(c(C)c1O)CC[C@@](C)(CCC[C@H](C)CCC[C@H](C)CCCC(C)C)O2,"activity change, negative = inhibition",[1]; at 57.5 µM (top of the series),0.911% (inactive)
same,max response,[1]; [11],-14.2%
same,max response,[1]; [12],-14.3%
CCCC(=O)Nc1ncnc2c1ncn2[C@@H]1O[C@@H]2COP(=O)(O)O[C@H]2[C@H]1OC(=O)CCC,"activity change, negative = inhibition",[1]; at 57.5 µM (top of the series),1.77% (inactive)
same,max response,[1]; [11],-7.18%
same,max response,[1]; [12],-6.01%
